Screens deposited in PubChem BioAssay by Paczesny and Yang Labs, IUPUI and University of Michigan.
This is one part of a sample in which hits are shown more often than they occur.
ST2 IL33 inh: IL1RL1 inhibition; AlphaLISA ST2-Fc/biotin-IL-33 interaction, 1 h; 78,000 compounds, 2.3% hits; inhibition, % for hits at 17 µM; Q01638; in the data active = inhibition above about 30%
Target sequence (Q01638 whole entry, looked up): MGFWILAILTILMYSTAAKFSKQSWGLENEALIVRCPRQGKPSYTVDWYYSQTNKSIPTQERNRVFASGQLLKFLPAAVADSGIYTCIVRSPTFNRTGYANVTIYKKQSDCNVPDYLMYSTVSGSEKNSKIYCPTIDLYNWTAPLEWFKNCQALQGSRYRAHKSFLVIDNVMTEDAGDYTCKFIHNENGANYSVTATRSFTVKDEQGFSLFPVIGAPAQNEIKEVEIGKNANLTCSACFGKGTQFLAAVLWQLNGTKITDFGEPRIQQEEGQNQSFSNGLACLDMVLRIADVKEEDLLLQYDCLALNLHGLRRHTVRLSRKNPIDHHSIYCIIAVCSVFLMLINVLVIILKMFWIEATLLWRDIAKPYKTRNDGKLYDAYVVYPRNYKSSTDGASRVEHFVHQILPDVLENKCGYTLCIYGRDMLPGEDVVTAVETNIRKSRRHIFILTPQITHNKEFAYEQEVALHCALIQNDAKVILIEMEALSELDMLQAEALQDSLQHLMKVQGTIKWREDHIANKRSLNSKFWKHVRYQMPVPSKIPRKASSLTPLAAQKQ
Large screens that a line does not name were inactive; ! = repeats disagree.

O=C(CSc1nc2ccccc2nc1N1CCOCC1)N1CCN(c2ccccn2)CC1	none
Cn1nc(C2CCN(Cc3cnc(N)nc3)CC2)n(-c2ccccc2)c1=O	none
Cc1ccccc1-n1c(O)c(C=Nc2ccccc2)c2ccccc2c1=O	ST2 IL33 inh 47%
Cc1cc(Sc2nnnn2-c2ccccc2)nc2ccccc12	none
O=[N+]([O-])c1ccc(N2CCN(Cc3ccc(Br)o3)CC2)cc1	ST2 IL33 inh 38.0%
O=C(CSc1c2c(nc3cc(Cl)ccc13)CCCC2)NCc1ccccn1	none
Cc1ccc(-c2noc(CCC(=O)Nc3ccc(Cl)cn3)n2)cc1	none
Cc1cc(C)nc(NS(=O)(=O)c2ccc(NCc3nc4ccccc4n3C)cc2)n1	none
COc1ccc(C(=O)Nc2ccc(Cl)c(N3CCCS3(=O)=O)c2)cc1	none
C(=C\c1cnc2n[nH]nc2c1)/c1ccccc1	none
O=C(Nc1nc(-c2ccc3c(c2)OCO3)cs1)c1cc(=O)c2ccccc2o1	ST2 IL33 inh 45.0%!
O=C(NCCc1nc2cccnc2n1C1CCCCC1)Nc1ccc2c(c1)OCCO2	none
CC1=C(C(=O)Nc2ccc(F)cc2)C(c2sccc2C)C2=C(CCCC2=O)N1 (centres undefined)	none
Cc1ccc(Cl)cc1NC(=O)c1ccccc1C(=O)Nc1cc(Cl)ccc1C	none
Cc1ccc(S(=O)(=O)N2CCN(S(=O)(=O)c3ccccc3)C2)cc1[N+](=O)[O-]	none
O=S(=O)(NCCN1CCOCC1)c1cccc2cccnc12	none
CCCn1cnc2cc(NCc3cccs3)ccc21	none
COc1ccc(-n2c(=O)[nH]cc(C(=O)Nc3ccc(F)cc3F)c2=O)cc1	none
O=C(c1ccncc1)N1N=C(c2cccc(Br)c2)CC1(O)C(F)(F)F (centres undefined)	none
Cn1ccnc1SCC(=O)Nc1ccc(Cl)cc1	none
O=C(NCc1cccnc1)c1ccc(Cn2c(=O)[nH]c3ccsc3c2=O)cc1	none
CC(C)(C)c1ccc(S(=O)(=O)Nc2ccccn2)cc1	none
COc1ccc(C2C(=C(O)c3ccc(F)cc3)C(=O)C(=O)N2c2nnc(C)s2)cc1OC (centres undefined)	none
CCN(Cc1ccccc1)Cc1ccc(N(C)C)cc1	ST2 IL33 inh 36%
CC(=O)n1cc(C(C[N+](=O)[O-])SCc2ccccc2)c2ccccc21 (centres undefined)	ST2 IL33 inh 41.0%
Cc1ccccc1Cn1c(=O)n(CCCC(=O)NCc2ccco2)c(=O)c2sccc21	ST2 IL33 inh 33%!
O=C(O)CCCC(=O)N1N=C(c2ccc(Br)cc2)CC1c1ccc(Cl)cc1 (centres undefined)	none
COc1ccc(Nc2nc(-c3cccc([N+](=O)[O-])c3)cs2)cc1	ST2 IL33 inh 38%
CCC(C)OC(=O)C1=C(C)NC2=C(C(=O)C(C(=O)OC)C(C)C2)C1c1ccc(F)cc1 (centres undefined)	none
CN(C(=O)CSc1nnnn1Cc1ccccc1)c1ccccc1	none
Cc1ccc(CNS(=O)(=O)c2ccc(Br)s2)cc1	none
O=C(NCc1ccc2c(c1)OCO2)c1cc2ccccc2c(=O)o1	none
CC(C)CCNC(=O)CCS(=O)(=O)c1cccc2nonc12	ST2 IL33 inh 60%
COc1ccc(Br)cc1CNCc1ccc(OC)c(OC)c1	none
CC(=O)c1ccc(NC(=O)O[C@@H]2CO[C@H]3[C@@H]2OC[C@@H]3NC(=S)Nc2cccc(C#N)c2)cc1	none
NC(=O)Cn1c(=O)n(CCCC(=O)NCc2ccco2)c(=O)c2sccc21	none
COc1cccnc1-c1ccc(O)cc1	none
O=C(NC1CCN(Cc2ccccc2)C1)c1cn(Cc2ccccc2Cl)nn1 (centres undefined)	none
COc1ccc(C2CC(c3cccs3)=NN2C(C)=O)cc1 (centres undefined)	none
Cc1ccc(-n2c(=O)c3c(C)c(C)sc3n(CC(=O)N3CCCC3)c2=O)cc1C	none
COc1ccc(N(CC(=O)Nc2ccc(C)c(Cl)c2)S(C)(=O)=O)cc1	none
CN(Cc1n[nH]c2c1CCC2)C(=O)c1cc(COc2cccc(F)c2)[nH]n1	none
CC(C)NC(=O)N1CCC[C@@H](O)[C@H](NC(=O)c2ccc(OCc3ccccc3)cc2)C1	none
CCOc1ccc(Cn2c(CNS(=O)(=O)c3ccc(F)cc3)nc3cccnc32)cc1	none
CCS(=O)(=O)NC1CC(=O)N(Cc2ccccc2Cl)C1 (centres undefined)	none
COc1ccc(N=Cc2c(O)c([N+](=O)[O-])cc3oc4c(c23)CCCC4)cc1	none
COc1ccnc(CN2CCC=C(C(C)NC(C)=O)C2)c1OC (centres undefined)	none
Cc1cc(C)nc(NC(=O)CCCC(=O)O)c1	none
CC(C)CCNC(=O)C(NC(=O)C1CCC(C)CC1)C(C)C (centres undefined)	none
O=C(NCC1(c2ccccc2)CCCC1)C1CCCN1S(=O)(=O)c1cccc2nsnc12 (centres undefined)	none
CCCNC(=O)C1CC(=O)N(c2ccc(Cl)cc2)C1 (centres undefined)	none
CNc1ccccc1C(=O)N1CCCCC1CCN1CCOCC1 (centres undefined)	none
CN(Cc1n[nH]c2c1CCCCC2)C(=O)c1cc(COc2cccc3cccnc23)on1	none
Cc1ccc(N2C(=O)SC(Nc3cccc(C(=O)O)c3)C2=O)cc1 (centres undefined)	none
CN(C)c1ccc(C2SCCN2C(=O)c2ccc([N+](=O)[O-])cc2)cc1 (centres undefined)	ST2 IL33 inh 30%
CN(c1ccccc1)S(=O)(=O)c1ccc(C(=O)Nc2c(C(N)=O)oc3ccccc23)cc1	none
C=CCOc1ccc(C2C(C(=O)OCC)=C(C)N=C3SCCC(=O)N32)cc1OC (centres undefined)	none
Cc1ccc(SCCCN(C)Cc2cc3n(n2)CCCNC3)cc1	none
CN(C)C(=O)C(NS(=O)(=O)NCc1ccccc1)c1ccccc1 (centres undefined)	none
COc1cc2c(cc1OC)C(C(=O)Nc1ccc3c(c1)OCO3)C(c1cccs1)N(C)C2=O (centres undefined)	none
Cc1ccccc1N=C1NC(=O)C(Cc2ccccc2[N+](=O)[O-])S1 (centres undefined)	none
CC(C)(C)c1ccc(S(=O)(=O)N=C2C=CC(=O)c3ccccc32)cc1	ST2 IL33 inh 44%
N#Cc1ccccc1Cn1cc(C=C2C(=O)NC(=O)NC2=O)c2ccccc21	none
CCOc1ccc(C2Oc3c(cc(Br)cc3OC)C=C2[N+](=O)[O-])cc1OCC (centres undefined)	ST2 IL33 inh 43.0%
Oc1ccccc1-c1nnc2n1N=C(c1ccc(Cl)cc1)CS2	none
COCCCn1c(CN2CCN(C(C)C)CC2)cnc1S(=O)(=O)C1CCCC1	none
Cc1nc2ccccc2c(=O)n1CC(=O)NCc1ccccc1	none
Cc1nnc(SCCCn2cc(-c3cccc(O)c3)nn2)s1	none
c1ccc2sc([C@H]3CCNC3)nc2c1	ST2 IL33 inh 32.0%
O=C(O)c1cc2c3c(c1)C1C=CCC1C(c1ccccc1F)N3CC1CC=CC21 (centres undefined)	none
CCc1ncc(C(=O)NCc2cccnc2Oc2ccc(C)nc2)cn1	none
COc1ccc(OC)c(C=Nc2ccc(S(N)(=O)=O)cc2)c1	none
Cc1ccc(C2=NN(C(=O)CCC(=O)O)C(c3ccc(Br)cc3)C2)cc1 (centres undefined)	ST2 IL33 inh 38.0%!
CCN(CC)CN1C(=O)C(=Nc2cccc(C(F)(F)F)c2)c2ccccc21	ST2 IL33 inh 32%
COc1ccccc1N1C(=O)CC(N2CCOCC2)C1=O (centres undefined)	none
O=C(NC1CCCCC1)O[C@@H]1CO[C@H]2[C@@H]1OC[C@@H]2n1nnnc1-c1ccccc1	ST2 IL33 inh 39%
COc1ccc(C2C(C(=O)c3cc4ccccc4o3)=C(O)C(=O)N2CCCN2CCOCC2)cc1 (centres undefined)	none
CCOc1ccc(-c2nc3s/c(=C\c4ccc(C)o4)c(=O)n3n2)cc1	none
